Data published in ChEMBL document CHEMBL1157539, “Thousands of chemical starting points for antimalarial lead identification” (Nature, 2010).

What was measured:
Type in all cases: functional
[1] = test system: Plasmodium falciparum; assay: GSK_TCMDC: Inhibition of Plasmodium falciparum 3D7 in whole red blood cells, using parasite LDH activity as an index of growth. Test compounds present at 2uM
[2] = test system: Plasmodium falciparum; assay: GSK_TCMDC: Inhibition of Plasmodium falciparum Dd2 in whole red blood cells, using parasite LDH activity as an index of growth. Test compounds present at 2uM
[3] = test system: HepG2; assay: GSK_TCMDC: Percent inhibition of human HepG2 cell line. Test compounds present at 10uM.

Row | Structure (SMILES) | Inhibition [1] | Inhibition [2] | Inhibition [3]
1 | CCOc1ccc2nc(C)cc(N/N=C/c3ccccc3[N+](=O)[O-])c2c1 | 100% | 99% | 91%
2 | Cc1cc(NCCC(=O)NCCOc2ccccc2)nc(NCCc2ccccc2)n1.O=C(O)C(F)(F)F | 99% | 9% | 0%
3 | CC(C)CCN1CCC(Oc2ccc(NC(=O)c3ccco3)cc2Cl)CC1.O=C(O)C(F)(F)F | 95% | 93% | 1%
4 | CC(C)C[C@H](NC(=O)c1cc2ccccc2s1)C(=O)N[C@H]1CCN(Cc2ccc(OCCN3CCNCC3)c3ccccc23)C1.O=C(O)C(F)(F)F | 100% | 96% | 43%
5 | COc1cc(OC)cc(C(=O)Nc2cccc(-c3cn4ccc(C)cc4n3)c2)c1 | 86% | 45% | 4%
6 | CNC(=O)COc1ccc(Nc2nnc(-c3ccc(C)c(S(=O)(=O)NCC4CCCO4)c3)c3ccccc23)cc1 (configuration not stated) | 90% | 68% | 0%
7 | CN(C)CCOc1cc(NC(=O)Nc2cccc3c(-c4ccncc4)cccc23)ccc1I.Cl | 100% | 28% | 20%
8 | COc1ccc(N2C(N)=NC(N)=NC2(C)C)cc1OC.Cl | 95% | 0% | 13%
9 | O=C(Cn1c(CCc2cccc(F)c2F)cc(=O)c2cccnc21)N(CCCn1ccnc1)Cc1ccc(-c2ccc(C(F)(F)F)cc2)cc1 | 96% | 47% | 38%
10 | CCCc1ccc(S(=O)(=O)NC2CCN(c3ccnc(Nc4ccc(F)cc4)n3)C2)cc1 (configuration not stated) | 95% | 56% | 40%
11 | Cc1cccc(C(O)CNc2ccnc(Nc3cccc(-c4csc(C)n4)c3)n2)c1 (configuration not stated) | 99% | 88% | 29%
12 | O=C(CCc1c[nH]cn1)Nc1cccc(-c2cccc(-c3nc4ccccc4[nH]3)c2)c1 | 100% | 25% | 8%
13 | CN(C)CC(=O)NCC(NCCCNc1cc(=O)c2ccccc2[nH]1)c1cc(Br)cc(Br)c1 (configuration not stated) | 98% | 2% | 6%
14 | O=C(NCc1cccs1)[C@H](Cc1ccccc1)Nc1ccnc(NCCc2ccc(F)cc2)n1.O=C(O)C(F)(F)F | 85% | 52% | 1%
15 | Fc1ccc2[nH]c(-c3ccc(-c4ccc(CN5CCN(c6cnccn6)CC5)cc4)s3)nc2c1.O=C(O)C(F)(F)F | 99% | 98% | 45%
16 | COc1ccc(OC)c(-c2ccc(O)c(CNCC(C)c3ccccc3)c2)c1 (configuration not stated) | 98% | 96% | 26%
17 | CC(=O)Nc1nc(C(=O)Nc2ccc(-c3cccc(-c4nc5cc(C(F)(F)F)ccc5[nH]4)c3)cc2)cs1 | 100% | 97% | 79%
18 | O=C(NC1CCN(Cc2ccc(Cl)cc2)CC1)c1cn(-c2ccccc2)nc1-c1cccnc1 | 93% | 9% | 13%
19 | O=C(O)C(F)(F)F.c1cc(CN2CCN(CCN3CCOCC3)CC2)cc(-c2ccc(-c3nc4ccccc4[nH]3)cc2)c1 | 100% | 100% | 23%
20 | CN(C)CCOc1ccc(-n2c(-c3nonc3N)nc3cncc(-c4ccc(F)cc4)c32)cc1 | 97% | 7% | 10%

Row | Structure (SMILES) | Inhibition [1] | Inhibition [2] | Inhibition [3]
21 | CCCC(C)Nc1nc(C)cc(N[C@@H](Cc2ccccc2)C(=O)NCc2ccc(C)cc2)n1.O=C(O)C(F)(F)F (some centres not stated) | 100% | 93% | 22%
22 | Cc1cc(C2NC(=O)c3ccccc3N2)c(C)n1-c1ccc2c(c1)OCO2 (configuration not stated) | 86% | 85% | 13%
23 | CN1CCN(c2ccc(-c3cc(-c4ccncc4)c(-c4ccc(Cl)c(O)c4)o3)cc2)CC1.Cl | 100% | 98% | 0%
24 | COc1ccc2nc(N3CCNCC3)nc(NCCCc3ccccc3)c2c1.Cl | 100% | 43% | 31%
25 | Cc1ccc(CN2CCCN(Cc3ccc(C(=O)Nc4ccc(Cl)cc4)cc3)CC2)s1.O=C(O)C(F)(F)F | 85% | 5% | 53%
26 | CCCC(=O)Nc1ccc(Cl)c(NC(=O)COc2cc(C)ccc2C(C)C)c1 | 87% | 67% | 2%
27 | COc1cccc(C(=O)Nc2ccc(-c3nc4ccccc4[nH]3)cc2)c1 | 95% | 19% | 28%
28 | NCc1cccc(-c2ccccc2CNC2CCN(Cc3ccccc3)CC2)c1.O=C(O)C(F)(F)F | 94% | 4% | 0%
29 | COc1cc(C)nc2ccc(NC(=O)c3cc(C(F)(F)F)cc(C(F)(F)F)c3)cc12.Cl | 100% | 99% | 16%
30 | CC[C@H](N/C(=N\c1ccc(-c2ccccc2)cc1)Nc1ccc(C#N)cc1O)c1ccccc1 | 99% | 97% | 0%
31 | c1ccc2[nH]c(-c3ccc(-c4ccc(CN5CCC(N6CCCCC6)CC5)cc4)s3)nc2c1 | 99% | 100% | 26%
32 | Cn1cccc1C(=O)Nc1cccc(-c2nn3ccccc3c2-c2ccnc(Nc3ccc4c(c3)OCCO4)n2)c1 | 95% | 27% | 12%
33 | CN(C)Cc1cccc(-c2cnc(N)c(-c3nc4cc(S(C)(=O)=O)ccc4[nH]3)c2)c1.O=C(O)C(F)(F)F | 100% | 61% | 27%
34 | O=C(O)C(F)(F)F.O=S(=O)(NC1CCN(c2ccnc3ccccc23)C1)c1ccc(OC(F)(F)F)cc1 (configuration not stated) | 88% | 0% | 34%
35 | COc1cc(-c2cc(-c3ccc(S(C)(=O)=O)cc3)cnc2N)ccc1O | 97% | 97% | 37%
36 | COc1cccc2c(Nc3ccccc3C)nc(Nc3ccccc3C)nc12 | 95% | 36% | 9%
37 | Cc1cc(Nc2cccc(C(F)(F)F)c2)nc(Nc2cccc(C(F)(F)F)c2)n1 | 100% | 73% | 0%
38 | O=C(NCC1CCC(C(=O)NC2CCCc3ccccc32)CC1)c1ccc(O)c(-c2ccc(Cl)c(Cl)c2)c1 (configuration not stated) | 93% | 86% | 0%
39 | FC(F)(F)c1ccc(/C=C/c2cncnc2Nc2ccc3[nH]c(Cc4ccccc4)nc3c2)cc1 | 100% | 100% | 21%
40 | CC(C)(C)c1nn(-c2ccccc2)c2[nH]c(=O)c(CNC3CCCC3)cc12 | 100% | 70% | 7%

Row | Structure (SMILES) | Inhibition [1] | Inhibition [2] | Inhibition [3]
41 | CC(C)(C)OC(=O)N1CCN(c2ccccc2NC(=O)c2cccc(C(F)(F)F)c2Oc2ccc(F)cc2)CC1 | 100% | 9% | 3%
42 | COc1ccccc1NC(=O)Nc1ccc(-c2cccc(-c3nc4ccccc4[nH]3)c2)cc1 | 100% | 25% | 42%
43 | OC(COc1ccccc1-c1nc2ccccc2o1)CN1CCCN(CCc2ccccc2)CC1 (configuration not stated) | 97% | 2% | 39%
44 | Cc1nc2nc(N)nc(N)c2c(C)c1Cc1cccc(F)c1.Cl | 96% | 1% | 65%
45 | NCc1ccc(CNCc2cccc(-c3cccc(-c4nc5cc(F)ccc5[nH]4)c3)c2)cc1.O=C(O)C(F)(F)F | 100% | 34% | 15%
46 | N#Cc1cccc(C(=O)Nc2ccc(-c3cccc(CN4CCC(O)CC4)c3)cc2)c1.O=C(O)C(F)(F)F | 100% | 68% | 33%
47 | O=C(Nc1ccc(-c2ccc(-c3nc4cc(C(F)(F)F)ccc4[nH]3)s2)cc1)c1c[nH]cn1 | 92% | 61% | 66%
48 | O=C(Nc1ccc(Oc2ccccc2)cc1)N(Cc1ccc(-c2cccc(CN3CCNCC3)c2)cc1)C1CCN(Cc2ccccc2)CC1.O=C(O)C(F)(F)F | 93% | 53% | 10%
49 | Cc1cccc2c1NC(=O)/C2=N/NC(=S)N(C)C | 96% | 59% | 48%
50 | COc1c(CN2CCOCC2)cccc1-c1cc2c(-c3ccc(C(=O)O)c(C(C)C)c3)ccnc2[nH]1.O=C(O)C(F)(F)F | 98% | 90% | 44%
51 | Cc1ccc(Cn2nc(Cl)c(N3CCNCC3)cc2=O)cc1NC(=O)Nc1ccc(-c2ccccc2)cc1.O=C(O)C(F)(F)F | 98% | 97% | 100%
52 | Cc1cc(NC(=O)c2coc3cc(F)c(N4CC(C)N(C)C(C)C4)cc23)ccc1-n1ccnc1.Cl (configuration not stated) | 96% | 42% | 0%
53 | CCCCCN1CCCC1CNS(=O)(=O)c1cccc(C(=O)Nc2cccc(C(F)(F)F)c2)c1.O=C(O)C(F)(F)F (configuration not stated) | 96% | 12% | 15%
54 | C=C1C[C@@H](n2cnc3c(NC(=O)c4ccccc4)ncnc32)[C@@H](F)[C@@H]1OC(c1ccccc1)(c1ccccc1)c1ccccc1 | 98% | 97% | 16%
55 | Cc1cc(N[C@@H](C)C(=O)Nc2ccccc2)nc(NCCc2ccc(F)cc2)n1.O=C(O)C(F)(F)F | 100% | 43% | 33%
56 | Nc1cc(-c2ccc(-c3cccs3)s2)nc2ccccc12 | 100% | 50% | 32%
57 | O=C(O)C(F)(F)F.Oc1ccc(CCNc2nc(NCCCOc3ccccc3-c3ccc(F)cc3)nc(N3CCNCC3)n2)cc1 | 85% | 8% | 30%
58 | COc1ccc(CCN(C)CCc2ccc(NC(=O)c3cccc4c(=O)c5ccccc5sc34)cc2)cc1 | 95% | 33% | 24%
59 | O=C(/C=C/c1ccc(Cl)cc1)NCCCCCN1CCC(C(=O)Nc2ccc(Cl)c(Cl)c2)CC1 | 100% | 0% | 47%
